Activity calls are given as the source filed them. Calls come from the whole dose curve.
Assay: qHTS drug screen for cell cycle checkpoint inhibitors in PARPi-resistant BRCA-mutant ovarian cancer cell lines. (AID 1963452)
Details: PEO1/OlaR viability, CellTiter-Glo luminescence, 96 h; for Z-AUC: stronger effect = lower value
Text: Women's Malignancies Branch, Center for Cancer Research (CCR),
National Cancer Institute (NCI), National Institutes of Health (NIH), Bethesda, MD
Poly (ADP-ribose) polymerase inhibitors (PARPis) have changed the treatment paradigm in breast cancer gene (BRCA) - mutant high-grade serous ovarian carcinoma (HGSC). However, most patients eventually develop resistance to PARPis, highlighting an unmet need for improved therapeutic strategies. Using high-throughput drug screens, we identified ataxia telangiectasia and rad3-related protein/checkpoint kinase 1 (CHK1) pathway inhibitors as cytotoxic and further validated the activity of the CHK1 inhibitor (CHK1i) prexasertib in PARPi-sensitive and -resistant BRCA-mutant HGSC cells and xenograft mouse models. CHK1i monotherapy induced DNA damage, apoptosis, and tumor size reduction. We then conducted a phase 2 study (NCT02203513) of prexasertib in patients with BRCA-mutant HGSC. The treatment was well tolerated but yielded an objective response rate of 6% (1 of 17; one partial response) in patients with previous PARPi treatment. […] BRCA reversion mutation in previously PARPi-treated BRCA-mutant patients was not associated with resistance to CHK1i.
Among others, 1082 oncology drugs, both approved and investigational, were prioritized based on their status in clinical trial development. […] Drugs with average Z-AUC values less than -1.0 in all three cell lines were classified as "hits" resulting in 151 oncology drug hits. The screen also confirmed cross-resistance between olaparib and other PARPis (rucaparib, niraparib, and talazoparib) in PARPi-resistant PEO1/OlaR and PEO4.
[1] G. L. Lin, K. M. Wilson, M. Ceribelli, B. Z. Stanton, P. J. Woo, S. Kreimer, E. Y. Qin, X. Zhang, J. Lennon, S. Nagaraja, P. J. Morris, M. Quezada, S. M. Gillespie, D. Y. Duveau, A. M. Michalowski, P. Shinn, R. Guha, M. Ferrer, C. Klumpp-Thomas, S. Michael, C. McKnight, P. Minhas, Z. Itkin, E. H. Raabe, L. Chen, R. Ghanem, A. C. Geraghty, L. Ni, K. I. Andreasson, N. A. Vitanza, K. E.Warren, C. J. Thomas, M. Monje, Therapeutic strategies for diffuse midline glioma from high-throughput combination drug screening. Sci. Transl. Med. 11, (2019).
[2] T. M. Yamamoto, A. McMellen, Z. L. Watson, J. Aguilera, R. Ferguson, E. Nurmemmedov, T. Thakar, G. L. Moldovan, H. Kim, D. M. Cittelly, A. M. Joglar, E. P. Brennecke, H. Wilson, K. Behbakht, M. J. Sikora, B. G. Bitler, Activation of Wnt signaling promotes olaparib resistant ovarian cancer. Mol. Carcinog. 58, 1770 - 1782 (2019).
PROTOCOL TABLE (as described by Inglese J, Shamu CE and Guy RK. 2007)
SEQUENCE No. (e.g., 1, 2, 3, etc.); […] (e.g., Cells, Incubation, Reagent, etc.); VALUE; DESCRIPTION.
1; Compounds; 20nL; 1536-well white tissue culture-treated plates.
2; Cells; 5 uL; PEO1, PEO4, and PEO1/OlaR cells at 600 cells per well.
3; Incubation; 96 hr; 37C, 95% humidity, 5% CO2.
4; Reagent; 3 uL; CellTiter-Glo (Promega).
5; Incubation; 15 min; room temperature.
6; Detection; Luminescence, PHERAstar (BMG Labtech) plate reader.
NOTES (numbers refer to Sequence numbers above)
1. MIPE 5.0 compounds were acoustically dispensed by Echo Acoustic Liquid Handler (Beckman Coulter Life Sciences). Each compound was plated at an 11-point concentration range with 1:3 dilution. Bortezomib, a proteasome inhibitor (final concentration, 20 uM), was used as a positive.
2. PEO1, PEO4, and PEO1/OlaR were trypsinized and dispensed in 5 uLof growth medium using a Multidrop Combi dispenser at a density of 600 cells per well to allow compounds to be present during the exponential growth phase.
3. Plates were incubated for 96 hours at standard incubator conditions and covered by a stainless steel gasketed lid to prevent evaporation.
4. Three microliters of CellTiter-Glo (Promega) were added to each well.
5. Plates were incubated at room temperature for 15 min with a stainless-steel lid in place.
6. Luminescence readings were taken using PHERAstar (BMG Labtech). […]

[1] = measured here: PEO1 parental Z-AUC
Potency is the fitted concentration of half-maximal effect.

SMILES | Potency | Z-AUC [1] | Z-AUC (measured here: PEO4 Z-AUC) | Z-AUC
CCCCC(=O)OCC(=O)[C@]1(O)Cc2c(O)c3c(c(O)c2[C@@H](O[C@H]2C[C@H](NC(=O)C(F)(F)F)[C@H](O)[C@H](C)O2)C1)C(=O)c1c(OC)cccc1C3=O | 549 nM (active) | -2.19 | -1.93 | 
COc1cc2c(cc1O)CCN[C@]21CS[C@@H]2c3c(OC(C)=O)c(C)c4c(c3[C@H](COC1=O)N1[C@@H]2[C@H]2c3c(cc(C)c(OC)c3O)C[C@@H]([C@@H]1O)N2C)OCO4 | 39.9 nM (active) | -2.17 | -1.65 | 
CC(C)Nc1cc(-c2c[nH]c(C(=O)N[C@H](CO)c3cccc(Cl)c3)c2)c(Cl)cn1 | 8710 nM (active) | -1.89 | -1.82 | 
C[C@H]1[C@H](C)CC[C@]2(C(=O)O)CC[C@]3(C)C(=CC[C@@H]4[C@@]5(C)C[C@@H](O)[C@H](O)[C@@](C)(CO)[C@@H]5CC[C@]43C)[C@H]12 |  | 0.608 | 0.842 | 1.03 (inactive)
CCC(=O)NS(=O)(=O)c1ccc(-c2c(-c3ccccc3)noc2C)cc1 |  | -1.08 | -1.33 | -0.948 (inactive)
CN(C)c1cccc(-c2c3c(=O)n(-c4ccccc4Cl)[nH]c3cc(=O)n2C)c1 |  | -0.313 | -0.353 | -0.625 (inactive)
O=C(O)c1cnn(-c2nc3cc(OC(F)(F)F)c(Cl)cc3[nH]2)c1 |  | -0.102 | -0.0473 | 0.292 (inactive)
C[C@H]1CN(C[C@H](Cc2ccccc2)C(=O)NCC(=O)O)CC[C@@]1(C)c1cccc(O)c1 |  | -0.254 | -0.529 | -0.66 (inactive)
CN(C)C/C=C/C(=O)Nc1ccc(C(=O)Nc2cccc(Nc3ncc(Cl)c(-c4c[nH]c5ccccc45)n3)c2)cc1 |  | -3.23 | -2.66 | -2.19 (inactive)
O=C(c1ccc(NS(=O)(=O)c2cccc3cccnc23)cc1)N1CCN(CC2CC2)CC1 |  | -0.299 | -0.11 | -0.157 (inactive)
Cc1cc(C)cc(NC(=O)Cc2ccc(OC(C)(C)C(=O)O)cc2)c1 |  | -0.359 | -0.00799 | -0.433 (inactive)
CC(C)N(C[C@H]1O[C@@H](n2cnc3c(N)ncnc32)[C@H](O)[C@@H]1O)C1CC(CCc2nc3ccc(C(C)(C)C)cc3[nH]2)C1 (some centres not stated) |  | 1.75 | 1.7 | 1.59 (inactive)
CCNC(=O)CCC/C=C\C[C@@H]1[C@@H](/C=C/C(O)CCc2ccccc2)[C@@H](O)C[C@@H]1O (some centres not stated) |  | 1.41 | 1.49 | 1.72 (inactive)
C=C1CC[C@@H]2[C@](C)(CO)[C@H](O)CC[C@@]2(C)[C@@H]1C/C=C1/C(=O)OC[C@H]1O |  | -0.159 | 0.023 | 0.643 (inactive)

Reference: PubChem BioAssay (NCATS)
